Screening data (PubChem)
TDP1 cell noCPT – qHTS for Inhibitors of human tyrosyl-DNA phosphodiesterase 1 (TDP1): qHTS in cells in absence of CPT; DT40 Tdp1-/- hTDP1 cells, no CPT, ATP luminescence, 48 h; Potency, µM (top dose mostly 46.2 µM), for the others: at the top dose activity change, negative = growth inhibition, hits mostly inhibitors; 15% of 420,000 active; AID 686978, 2013; also: % is scaled to controls: 0 for no effect and ±100 for the full control effect; nearly all actives have a fitted effect of over 55% in size
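Chicken DT40 Tdp1-/- cells complemented with human TDP1, screened without camptothecin (DMSO vehicle only), 400 cells/well. Compounds pin-transferred, cells incubated at 37 °C for at least 48 hr. Growth read as ATP-dependent luminescence (CellTiter-Glo, 30 min at RT).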
ClpP mod – qHTS Assay for Activators of ClpP. Potency, µM (titrated, usually from 57.5 µM), for inactives: at the top dose activity change, negative = active. purified B. subtilis ClpP, FRET peptide cleavage, 20 min. ATP-dependent Clp protease proteolytic subunit (Bacillus subtilis (strain 168)), P80244. 1.9% of 340,000 active. AID 651965, 2013; active = well fitted falling curve with a large enough effect; inconclusive = small, poorly fitted or top-dose-only effect; inactive = no such curve, though single readings can be large or run the other way; also: the source files actives as falling curves though it sought activators and does not explain the sign; nearly all actives have a fitted effect of over 65% in size
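FRET quenching reversal measured ClpP activation: 10 microg/mL B. subtilis ClpP at pH 8 with the FRET-FV decapeptide, read at 430 nm after 320 nm excitation. The 20-min minus 0-min signal was scaled between DMSO/no-enzyme wells and ADEP (5.8 microM final).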
TDP1 inh – inhibitors of human tyrosyl-DNA phosphodiesterase TDP1; Q9NUW8; recombinant TDP1, AlphaScreen DNA substrate cleavage; Potency, µM (doses to about 130 µM), for the others: at the highest dose activity change, negative = inhibition, usual class: inhibitors; 0.28% of 350,000 active; AID 485290; also: % is scaled to controls: 0 for no effect and ±100 for the full control effect; nearly all actives have a fitted effect of over 40% in size
Target sequence (Q9NUW8 whole entry, looked up): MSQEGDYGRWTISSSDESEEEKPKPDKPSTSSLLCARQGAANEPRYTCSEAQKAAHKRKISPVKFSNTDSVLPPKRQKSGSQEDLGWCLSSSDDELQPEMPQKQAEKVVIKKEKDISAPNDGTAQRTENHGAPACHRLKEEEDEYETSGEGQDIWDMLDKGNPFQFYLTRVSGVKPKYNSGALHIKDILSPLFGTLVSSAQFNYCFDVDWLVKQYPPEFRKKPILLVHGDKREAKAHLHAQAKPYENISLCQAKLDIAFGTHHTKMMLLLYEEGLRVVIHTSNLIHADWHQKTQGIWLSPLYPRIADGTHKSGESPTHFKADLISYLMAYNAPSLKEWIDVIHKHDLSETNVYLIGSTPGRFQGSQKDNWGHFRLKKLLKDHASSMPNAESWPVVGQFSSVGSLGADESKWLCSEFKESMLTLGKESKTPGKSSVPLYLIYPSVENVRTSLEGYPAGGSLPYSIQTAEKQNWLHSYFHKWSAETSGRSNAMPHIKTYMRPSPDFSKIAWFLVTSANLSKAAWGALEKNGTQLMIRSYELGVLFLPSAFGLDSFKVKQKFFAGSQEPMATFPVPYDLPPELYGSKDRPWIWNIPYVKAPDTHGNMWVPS
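Steps: enzyme plus compound, 15 min RT; add biotin/phosphotyrosine-FITC oligonucleotide (15 nM final), react 5 min; add donor/acceptor beads (10 ug/ml final), 10 min; read AlphaScreen. Tdp1 at 1 nM final.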
DT40 TDP1 CPT – DT40-hTDP1 cell growth loss with CPT; Potency, µM (series often up to 46.2 µM), without a hit: at the top dose activity change, negative = growth inhibition, actives largely listed as inhibitors; chicken DT40 Tdp1-/-;hTDP1 cells + 20 nM CPT, ATP luminescence, 48 h; AID 686979; 12% of 420,000 active; also: % is scaled to controls: 0 for no effect and ±100 for the full control effect; nearly all actives have a fitted effect of over 55% in size
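Chicken DT40 Tdp1-/- cells stably complemented with human TDP1 were seeded at 400 cells/well in medium containing 20 nM camptothecin, exposed to pin-transferred compounds, and grown at 37 °C for at least 48 hr. Viability was read as ATP luminescence.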
The depositor's hits bear a star; ? = inconclusive; . = not tested or not shown; ! = a repeat was not active; [ ] = remark or other dose. Shown are actives, neighbours in structure and some others; about 17% of the full set was active somewhere. Unless noted, calls follow the shape of the dose curve; as a rule, active = well fitted curve in the direction sought with a large enough effect; inconclusive = small, poorly fitted or top-dose-only effect, or another doubt; inactive = no such curve, though single readings can be large; an effect the other way counts as inactive or inconclusive. Potency is read from the fitted curve at half-maximal effect.

SMILES	TDP1 cell noCPT	ClpP mod	TDP1 inh	DT40 TDP1 CPT
Cc1nn(Cc2ccccc2)c(C)c1NC(=O)CSc1nc(C2CC2)nc2c1cnn2-c1ccccc1	16µM*	-6%	5%	16µM*
CCCCNc1ccc(C(F)(F)F)cc1S(=O)(=O)NCCc1ccc(F)cc1	6.5µM*	?	-9%[56.1 µM]	18µM*
CCOc1cc(NC(=O)C2CC2)c(OCC)cc1NC(=O)c1ccccn1	18µM*	0%	2%	18µM*
COc1ccc(Br)cc1CN1CCN(S(=O)(=O)Cc2ccccc2)CC1	8.2µM*	-3%	5%	?
C[C@@H](NC(=O)c1[nH]cnc1C(=O)Nc1nccs1)c1ccccc1	?	0%	-1%	?
C[C@]12CCC(=O)C=C1C=C[C@@H]1[C@@H]2CC[C@@]2(C)[C@H]1CC[C@@]21CCC(=O)O1	15µM*!	-1%	.	?
COC(=O)/C=C1\SC(=Nc2ccc(Cl)c(Cl)c2)NC1=O	-7%	.	7%	-4%
Cc1cc(C(=O)NCC(=O)OCC(=O)N(C(C)C)C(C)C)ccc1[N+](=O)[O-]	2%	0%	3%	-5%
COc1ccccc1N1CCN(c2ncnc3c2nc2n3CCCC2)CC1	18µM*	-2%	6%	18µM*
Cc1cc2c(s1)c1cnn(Cc3ccc(C(C)C)cc3)c(=O)c1n2C	.	.	-3%	.
N#Cc1c(N2CCCCC2)nc(N2CCCCC2)c2c1CCN(Cc1ccccc1)C2	?	11µM*	2%	?
C[C@@H]1COc2cc(N3CCSCC3)ccc2S(=O)(=O)N1	-18%	-7%	.	-5%
N#Cc1ccc(NN=Nc2ccccc2C#N)cc1	?	1%	.	-20%
CCc1ccc(CNC(=O)CCSCc2ccccc2F)cc1	-3%	-3%	-3%	8%
COc1ccc(-c2noc(N3CCC(C(=O)NCCCN4CC(C)CC(C)C4)CC3)n2)cc1 (stereo unspecified)	?	-1%	3%	3.7µM*
C#CCOC(=O)CN1C(=O)c2cccc3cccc(c23)C1=O	0%	8%	.	-4%
CC(=O)NC(C)c1cc(Cl)c2cccnc2c1O (stereo unspecified)	.	.	0%	.
Cc1cc(C)c(C(=O)NC2CCCc3c2cnn3-c2ccc(C)c(C)c2)c(=O)[nH]1 (stereo unspecified)	-12%	-4%	2%	-12%
CC(C)(C)c1ccc(-n2ncc3c2CCCC3NC(=O)CCC2=NNC(=O)CC2)cc1 (stereo unspecified)	3.3µM*	-1%	.	9.2µM*
Cn1c2ccccc2c2cc(/C=N/NC(=O)c3cc(O)cc(O)c3)ccc21	?	4%	.	?
CCCCCCCNC(=O)C1(CC2CC(c3cccc(Br)c3)=NO2)CCN(C(=O)OC(C)(C)C)CC1 (stereo unspecified)	15µM*	-1%	.	?
COc1cc(Br)cc(/C=C/c2ccc3cccc(O)c3n2)c1O	9.2µM*	-2%	.	15µM*
CCOC(=O)C1(C)CCN1C(=O)c1csnn1 (stereo unspecified)	-9%	2%	.	-3%
CC(C)CCNC(=O)C1CC(c2ccccc2[N+](=O)[O-])=NO1 (stereo unspecified)	-30%	-2%	.	?
CC(CNC(=O)CN1C(=O)c2cccnc2Oc2ccc(Cl)cc21)c1ccccc1 (stereo unspecified)	?	1%	1%	?
SMILES	TDP1 cell noCPT	ClpP mod	TDP1 inh	DT40 TDP1 CPT
COc1cccc(N2CCN(C(=O)c3cnc4c(-c5ccccc5)c(C)nn4c3C)CC2)c1	?	-1%	8%	15µM*
COc1cc2nc(N3CCCCC3)nc(NC3CC3)c2cc1OC	16µM*	4%	.	13µM*
COc1ccccc1NC1=C(Cl)C(=O)OC1OC(=O)c1ccco1 (stereo unspecified)	21µM*	.	3%	23µM*
NC(=O)CSc1nnc(-c2ccccn2)n1Cc1ccco1	0%	1%	10%	7%
CC(C)CO/N=C1/C[C@@H](O)[C@@H](O)[C@@H]2[C@@H]3C(=O)N(C4CCCCC4)C(=O)[C@H]3CC[C@H]12	.	.	5%[21 µM]	.
CCOc1ccc(S(=O)(=O)N2CCCC(C(=O)N3CCOCC3)C2)cc1Cl (stereo unspecified)	?	.	5%	?
CCOC(=O)c1cccc(NC(=O)c2cc3c(Cl)nc4ccc(C)cc4c3s2)c1	?	-2%	1%	?
CCCCOCCCn1c(-c2ccco2)nc2nc3ccccc3nc21	21µM*	-5%	7%	?
CC(C)CCOCC(=O)Oc1ccccc1C(=O)O	-15%	28µM*	0%	-3%
COc1ccc(-c2sc3ccccc3c2-c2ccc(O)cc2)cc1	?	4%	0%	-82%
CCSc1ncc(Cl)c(C(=O)N(Cc2ccccc2Cl)C2CCS(=O)(=O)C2)n1 (stereo unspecified)	15µM*	0%	9%	18µM*
CCN(c1ccccc1)S(=O)(=O)c1ccc(C(=O)Nc2cc(C)ccn2)cc1	18µM*	1%	1%	16µM*
COc1cccc(-c2nnc(-c3ccc4ccccc4c3)o2)c1	-27%	14µM*	.	?
Cc1ccc(C(=O)NC(=S)Nc2cccc(NC(=O)c3ccccc3)c2)cc1[N+](=O)[O-]	16µM*	0%	3%	?
COc1ccccc1N1CCN(C(=O)c2ccc(Cl)c(S(=O)(=O)NCc3ccco3)c2)CC1	5µM*	0%	4%	5.6µM*
C=Cc1nc(Nc2cc(F)cc(F)c2)nc(NC2CCCC2)n1	.	.	2%	.
CCc1nc2c(OCCOc3ccc(F)cc3)cccn2c1N(C=O)Cc1ccccc1	?	-2%	.	21µM*
O=C1CN(C(=O)COC(=O)CCC(=O)c2ccc(F)cc2)c2ccccc2N1	19%	-1%	0%	1%
COc1ccccc1C1CC(=O)Oc2cc(C)c(Cl)c(C)c21 (stereo unspecified)	-13%	-2%	-4%[56.1 µM]	5%
Nc1nc(SCC(=O)NC2CCCC2)[nH]c(=O)c1-c1ccccc1	.	.	-2%	.
O=C(Nc1cccc2ccccc12)N1CCN(Cc2ccccc2)CC1	-12%	?	-2%	-28%
COc1ccccc1CNC(=O)C1CCN(S(=O)(=O)c2ccc3[nH]c(=O)ccc3c2)CC1	-17%	-10%	0%	-8%
O=C(O)Cc1ccc(-c2ccccc2-c2ccccc2)cc1	21µM*	3%	3%	15µM*
C=CCN1C(=O)C(CC(=O)Nc2ccc(OCCC)cc2)N(CCCN2CCN(Cc3ccccc3)CC2)C1=S (stereo unspecified)	21µM*	.	7%	23µM*
NS(=O)(=O)c1ccc(CCNC(=O)Nc2ccc(Cl)c(Cl)c2)cc1	23µM*	-2%	2%	?
CCC1Sc2ccccc2N(CC(=O)NCc2ccc(C)cc2)C1=O (stereo unspecified)	23µM*	0%	3%	?
COc1ccc(-c2c(C#N)sc(C(N)=O)c2-c2ccc(OC)cc2)cc1	10µM*	0%	5%	?
